The values below come from PubChem BioAssay AID1256 (The Scripps Research Institute Molecular Screening Center, 2008).

The assay has as its target Neuropeptide Y receptor type 1 (Homo sapiens) (UniProt P25929). The experiment in a line: NPY-Y1 receptor antagonists, selectivity check, counter-screen for NPY-Y2 antagonist project, cell-based (AID 1256).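 Also: cells challenged with NPY then isoproterenol with cAMP sensed through a CNG channel.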 The conditions noted are these: cell-based NPY-Y1 antagonism counterscreen; at 3.6 µM; stronger effect = higher value.

Molecules are shown by their SMILES. Some of the results follow. A number with no mark means an inactive call. Rule as the data show it: active = inhibition above about 20%; inactive = the rest.

Sequence of Neuropeptide Y receptor type 1 (Homo sapiens) (P25929 whole entry, looked up): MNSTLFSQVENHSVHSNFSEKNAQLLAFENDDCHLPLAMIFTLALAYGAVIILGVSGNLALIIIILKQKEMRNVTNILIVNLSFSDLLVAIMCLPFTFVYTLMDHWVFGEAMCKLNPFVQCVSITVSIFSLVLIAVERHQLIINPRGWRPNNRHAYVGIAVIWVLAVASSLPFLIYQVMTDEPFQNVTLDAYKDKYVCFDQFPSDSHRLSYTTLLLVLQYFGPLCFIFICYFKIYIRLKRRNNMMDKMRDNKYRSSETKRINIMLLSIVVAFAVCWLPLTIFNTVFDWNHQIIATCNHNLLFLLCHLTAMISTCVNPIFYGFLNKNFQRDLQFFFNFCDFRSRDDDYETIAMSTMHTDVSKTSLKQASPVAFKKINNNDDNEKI

For the compound `O=C(COC(=O)c1ccccc1)Nc1ccc(Cl)cc1C(=O)c1ccccc1`, the inhibition is 17.5%.
